Inconclusive results are not listed. Values without a mark were called inactive. Activity calls are given as the source filed them. The call rests on the fitted dose curve; in most records, active means well fitted inhibition curve with a large enough effect; inconclusive means small, poorly fitted or top-dose-only effect; inactive means flat fitted curve, though single readings scatter.
Potency means the concentration at half of the fitted maximal effect.

This experiment can be described thus: qHTS for Inhibitors of Plasmodium falciparum (DD2) proliferation (AID 504314).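 On activity, negative = inhibition: parasite DNA measured by SYBR Green fluorescence after red cell lysis; plate controls were DMSO vehicle for no effect and artemisinin wells for full effect.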 Conditions: P. falciparum Dd2 in erythrocytes, SYBR Green growth, 72 h; series mostly up to 6.11 µM; activity, negative = inhibition: at the top concentration. Put shortly: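 Infected RBCs, 0.3% parasitemia, 2.5% Hct; compound 72 h, 37C/5% CO2; lyse + SYBR Green I, RT overnight, dark; read ex485/em535; normalize to DMSO and artemisinin 0.29 uM.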
As to `C=C(C(C)=O)C(O)c1ccc(Cl)cc1` (centres undefined), the “activity, negative = inhibition” value is -2.31%.
On the same count and under the same terms, the same measure for `COc1ccc(COC(=O)NN=C2C[C@@H](O)[C@@H](O)[C@@H]3[C@H]4C(=O)N(Cc5ccc6c(c5)OCO6)C(=O)[C@@H]4CC[C@H]23)cc1`: -8.26%; for `COC[C@H]1O[C@@H](c2c(OC)cc(OC)cc2OC)[C@H](OC)[C@@H](OC)[C@H]1OC`: -0.903%.
Take `CC(=O)OC[C@H]1O[C@@H](ON=C(C)CCN2CCCCc3nc(C)c(C)cc32)[C@H](OC(C)=O)[C@@H](OC(C)=O)[C@H]1OC(C)=O`: the “activity, negative = inhibition” value was -4.94%.
Take `COC(=O)N1C2CC3(C)CC(=O)CC1(C)C3c1ccccc12` (centres undefined): the Potency result was “inactive”.
As to `C=CCOC(=O)N[C@@H](Cc1ccccc1)C(C(=O)OC)=C(C)NCc1ccccc1`, the “activity, negative = inhibition” value is -2.38%.
Same read-out and setting: with `CCC=CCCC(OC(=O)c1ccc(Br)cc1)C1=CCCCC1=O` (centres undefined) the figure was -7.85%; with `COC(=O)CC=C[C@@H](C)[C@H](NC(=O)OC)c1ccccc1Br`, -2.22%; with `CC(C)(C)Nc1oc(-c2ccccc2)nc1-c1ccc(C(F)(F)F)cc1`, -4.97%.
The same measure, in the same setting: the same measure for `COc1cc2c(cc1OC)[C@@H]1O[C@](c3ccsc3)(C2)Oc2cc(-c3ccccc3)oc(=O)c21`: -10.6%.
On the same count and under the same terms, the same measure for `COC(=O)C(Cc1cc(Br)c(OC)c(Br)c1O)=NO`: -8.84%; for `CC(C)=NOCc1ccc(-c2cn([C@@H]3COC[C@@H]3O)nn2)cc1`: -6.54%.
Consider `COC(=O)[C@@H]1[C@@H](c2ccccc2)NC(=O)N(Cc2ccccc2)[C@@H]1C`, for which the “activity, negative = inhibition” value is 0.355%.
On to `CCCCc1nc2c(c3c1C[C@H](C)OC3)CN(C(=O)Cc1cccs1)CC2`, for which the Potency result is “inactive”.
As for `CN1c2ccccc2[C@@]2(O)C(=O)[C@@]1(C)[C@@H]1CCC=C[C@H]12`, the “activity, negative = inhibition” value was -4.24%.
Same read-out and setting: with `CC=CCCN1C=C(C(=O)OCC)C(c2ccccc2)NC1=O` (centres undefined) the figure was 1.54%.
On the same count and under the same terms, the same measure for `CCOC(=O)CN1C(=O)NC(CCc2ccccc2)C(C(C)=O)=C1C` (centres undefined): -6.25%.
Turning to `CC1(OC(=O)C2CCCC2)C(=O)C=C2C=C(c3ccsc3)N(c3cccc(C#N)c3)C=C2C1=O` (centres undefined), the Potency result is “inactive”.
On to `CO[C@@H]1c2cc(F)ccc2C(=CCCOC(=O)CC=Cc2ccccc2)[C@H]1C`, for which the “activity, negative = inhibition” value is -7.33%.
In the case of `CC12C=C(C=Cc3ccc(Br)cc3)C(C)(C1)C(c1ccc(Br)cc1)CC2=O` (centres undefined), the Potency is 1.5 µM (active).
In the case of `CC(=O)N1C(=O)NC(C)=C(C#N)C1c1ccccc1` (centres undefined), the “activity, negative = inhibition” value is 2.47%.
For the compound `C#CCNC(=O)[C@H]1C=C(OC)C(=O)C[C@H]2c3ccccc3C[C@]12C`, the “activity, negative = inhibition” value is -5.66%.
As to `CCN1C(=NCCCOC(C)C)N[C@H](c2ccccc2)[C@H](C(=O)OC)[C@H]1C`, the “activity, negative = inhibition” value was -2.65%.
For `COc1ccc(-c2nc3c(c4c2C[C@H](c2ccccc2)OC4)CN(S(=O)(=O)c2ccc(C)cc2)CC3)c(C)c1`, the activity, negative = inhibition was -0.2% [at 1.12 µM].
On the same count and under the same terms, with `C=C(C(C)=O)C(O)c1cccc(OC)c1` (centres undefined) the figure was -0.939%.
The same measure, in the same setting: the same measure for `CC(CCC(=O)OC[C@H]1O[C@H](C#Cc2ccccc2)C=C[C@H]1Oc1ccc(C)cc1)=NOC[C@@H](O)[C@H]1O[C@@H]2OC(C)(C)O[C@H]2[C@@H]1O`: -8.19%.
Consider `CC(C)CON=C1C[C@@H](O)[C@@H](O)[C@@H]2[C@H]3C(=O)N(C4CCCCC4)C(=O)[C@@H]3CC[C@@H]12`, for which the “activity, negative = inhibition” value is -8.39%.
Turning to `CC(C)(C)c1nc(-c2ccccc2)oc1Nc1ccc2ccccc2c1`, the Potency was 1.69 µM (active).
Regarding `CCN1C(=O)N[C@@H](CCc2ccccc2)[C@@H](C(=O)OC)[C@H]1C`, the activity, negative = inhibition was 2.52% [at 1.12 µM].
Still for that read-out and setting: with `Cc1noc(C)c1S(=O)(=O)N1CCc2nc(-c3ccccc3)c3c(c2C1)CO[C@@H](C)C3` the figure was 2% [at 1.12 µM].
The same measure, in the same setting: with `CC(CCN1CCCCc2nc(C)c(C)cc21)=NO[C@@H](C)CN1CCCCc2nc(C)c(C)cc21` the figure was -0.377%; with `COC(=O)[C@H]1O[C@@H](c2cc(OC)c(C)c(OC)c2O)[C@H](C)[C@@H](O)[C@@H]1C`, 2.42%.
With `CC1(OC(=O)c2cnc3ccccc3n2)C(=O)C=C2C=C(C3CC3)OC=C2C1=O` (centres undefined), the “activity, negative = inhibition” value was -7.18%.
Same read-out and setting: with `CC(=O)OC[C@H]1O[C@H](CC=NO[C@H](C)CN2CCCCc3nc(C)c(C)cc32)C=C[C@@H]1OC(C)=O` the figure was -4.75%; with `CCN1C(=NCCc2c[nH]c3ccccc23)NC(c2ccccc2)C(C(=O)OC)=C1C` (centres undefined), -6.19%.
Same read-out and setting: with `COc1ccc(-c2nc3c(c4c2C[C@H](c2ccccc2)OC4)CN(C(=O)c2cccnc2)CC3)c(C)c1` the figure was 2.56% [at 1.12 µM]; with `CC(=O)C1=C(C)N(CC#C[Si](C)(C)C)C(=O)N(C(C)=O)C1c1ccccc1` (centres undefined), 2.11%; with `CCCCc1nc2c(c3c1C[C@H](C)OC3)CN(C(=O)c1ccco1)CC2`, -0.515% [at 1.12 µM].
In the case of `COC(=O)N[C@@H](c1cccc(F)c1)C(C(C)=O)C(=O)OC` (some centres undefined), the Potency entry is “inactive”.

The values are drawn from PubChem BioAssay (NCATS).
